IL2 activator = IL-2 activation | IL-2 activation reporter assay, cell-based qHTS; stimulated with anti-CD3/CD4/CD28 beads; in transgenic mouse T cells | hit rate 0.065% among 360,000 | activation, % (series mostly up to about 46 µM); in the data active = activation above about 50%; inconclusive = mostly about 30% to 49%; also: 0% is about no effect
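Using fluorescent plate cytometry, EGFP and DsRed are detected in transgenic mouse T cells stimulated 18 h at 37 degrees C with antibody-coated beads after 60 min compound pretreatment.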
p53 reactivation = mutant p53 re-activation in reporter cells | hit rate 0.063% among 320,000 | H1299 p53-A138V BP100-luciferase reporter, luminescence, 24 h | Potency, µM (doses to about 92.2 µM), inactives show at the highest dose activity change, positive = activation, usual class: activators | AID 504706; also: potency is read from the fitted curve at half-maximal effect; % of control where 0% means no effect; nearly all actives have a fitted effect of over 45% in size
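p53-null H1299 cells stably carrying temperature-sensitive p53-A138V and a BP100-luciferase reporter were pinned with compounds (4-point, 1:5 series) and held 24 hrs at 37 deg C. Luminescence was read 10 min after detection reagent.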
Nrf2 block = Nrf2 pathway inhibition; A549 ARE-Fluc reporter, luciferase luminescence, 18-24 h; Potency, µM (top dose mostly 46 µM), for inactives: at the top dose activity change, negative = inhibition, actives largely listed as inhibitors; hit rate 2.1% among 360,000; AID 504444; also: potency is read from the fitted curve at half-maximal effect; % is scaled to controls: 0 for no effect and ±100 for the full control effect; nearly all actives have a fitted effect of over 60% in size
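Cells were seeded and rested 2 h, then exposed to compounds for 18-24 h. CellTiter-Fluor was read first as a viability measure. BugLite was added 15 min before the final luminescent read of ARE-luciferase activity in A549 cells.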
A549 viability = counter-screen for Nrf2 inhibitors: cytotoxicity in A549 cells. A549 ARE-Fluc cells, CellTiter-Fluor viability, 18-24 h. Potency, µM (doses to about 46 µM), for the others: at the top dose activity change, negative = cytotoxicity, actives largely listed as inhibitors. hit rate 0.16% among 390,000; also: potency is read from the fitted curve at half-maximal effect; % is scaled to controls: 0 for no effect and ±100 for the full control effect
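A549 ARE_Fluc cells in 5% FBS OPTI-MEM were exposed to compounds in concentration-response for 18-24 h at 37 deg C. Viability was read by CellTiter-Fluor fluorescence (Ex 405/Em 525) after 30 min, before the luciferase read.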
BRCA1 expr up = activators of BRCA1 expression; MCF7-BRCA1-FFLuc reporter, luminescence, 48 h; response scale: scaled: vehicle 0%, 10 µM genistein 100%; Potency, µM (series often up to 46.1 µM), inactives show at the top dose activation, actives largely listed as activators; hit rate 1.1% among 380,000; also: potency is read from the fitted curve at half-maximal effect; nearly all actives have a fitted effect of over 80% in size
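Cells: MCF7-BRCA1-FFLuc, 2000/well. Exposure: 48 h, 37 °C, 5% CO2. Read: luminescence, 15 min post-substrate. Controls: genistein 10 microM (maximal activation), DMSO (neutral).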
Nrf2 activator = activators of Nrf2 (ARE) signaling. AREc32 ARE-luciferase reporter (MCF7-derived line), luminescence, 24 h. Potency, µM (top dose mostly 46.1 µM), for inactives: at the top dose activation, most hits filed as activators. hit rate 0.31% among 410,000; also: potency is read from the fitted curve at half-maximal effect; % of control where 0% means no effect; nearly all actives have a fitted effect of over 65% in size
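Luciferase luminescence (Steady-Glo, 30 min at room temperature) served as the read-out of ARE activation in AREc32 cells treated with compounds for 24 hr at 37 deg C.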
* hit, by the source's call; [ ] = another dose, or the depositor's remark. Shown are actives, neighbours in structure and some others; about 3.2% of the full set was active somewhere. Unless noted, calls follow the shape of the dose curve; as a rule, active = well fitted curve in the direction sought with a large enough effect; inconclusive = small, poorly fitted or top-dose-only effect, or another doubt; inactive = no such curve, though single readings can be large; an effect the other way counts as inactive or inconclusive.

How did O=C(Nc1ccc(-n2cc(Br)cn2)cc1)c1ccncc1 do in these assays?
IL2 activator: -1; p53 reactivation: 7%; Nrf2 block: 26µM*; A549 viability: -10%; BRCA1 expr up: 9%; Nrf2 activator: 3%

What do the screens show for `Cc1cc(NC(=O)CSc2nc3c([nH]c4ccccc43)c(=O)n2-c2cccc(Cl)c2)no1`?
A549 viability: -1%; BRCA1 expr up: -20%; Nrf2 activator: 3%

Results for CC(C)(C)c1nn(-c2ccccc2)c2[nH]c(=O)c(CNCc3ccc4c(c3)OCO4)cc12 ?
IL2 activator: -2; p53 reactivation: 0%; Nrf2 block: inconclusive; A549 viability: 8%; BRCA1 expr up: -98%; Nrf2 activator: 14%

What do the screens show for `Nc1cc(-c2cccc(Br)c2)nn1Cc1ccccc1`?
IL2 activator: -2; p53 reactivation: 29%; Nrf2 block: 2%; A549 viability: -8%; BRCA1 expr up: 1%; Nrf2 activator: 4%

Results for O=c1c2ccccc2sc2ccc(NCCCN3CCOCC3)cc12 ?
IL2 activator: -1; Nrf2 block: inconclusive; A549 viability: 1%; BRCA1 expr up: 11µM*; Nrf2 activator: -1%

How did CCC(=O)N1c2ccc(S(=O)(=O)NCc3cccc(OC)c3)cc2CC1C (stereo unspecified) do in these assays?
Nrf2 block: inconclusive; A549 viability: 0%; BRCA1 expr up: 15%; Nrf2 activator: 1%

Results for CN1CCCN(Cc2nc(-c3ccc(Cl)cc3)no2)CC1 ?
IL2 activator: -1; p53 reactivation: 3%; Nrf2 block: 1%; A549 viability: 3%; BRCA1 expr up: 13µM*; Nrf2 activator: 2%

How did CC(C)(C)c1ccc(-c2noc(CCC(=O)NCC3CCCO3)n2)cc1 (stereo unspecified) do in these assays?
IL2 activator: -2; p53 reactivation: inconclusive; Nrf2 block: 0.58µM*; A549 viability: -4%; BRCA1 expr up: -91%; Nrf2 activator: -2%

How did CCC(=O)C1=C(c2ccc(OC)c(OC)c2)N(C(=O)CC)n2c(CC)nnc2S1 do in these assays?
Nrf2 block: 23µM*; A549 viability: -8%; BRCA1 expr up: -38%; Nrf2 activator: 8%

How did CC(=O)Nc1ccc(SCC(c2ccccc2)N2CCN(C)CCC2=O)cc1 (stereo unspecified) do in these assays?
Nrf2 block: inconclusive; A549 viability: -2%

What do the screens show for `CCCCNC(=O)CN1CCN(c2ncc(NC(=O)c3ccc(Cl)cc3)cc2C(=O)O)CC1`?
A549 viability: 2%; Nrf2 activator: 0%

How did Cc1ccc(S(=O)(=O)N2CCN(c3nc(Nc4ccccc4O)nc4ccccc34)CC2)cc1 do in these assays?
BRCA1 expr up: 27%

How did Cn1cc(Cl)c(C(=O)Nc2nc3ccc(Cl)cc3s2)n1 do in these assays?
IL2 activator: 0; p53 reactivation: inconclusive; Nrf2 block: inconclusive; A549 viability: 1%; BRCA1 expr up: 13µM*; Nrf2 activator: 2%

What do the screens show for `COc1ccc(NC(=O)c2cc3ccc(O)cc3o/c2=N\O)cc1`?
IL2 activator: -3; p53 reactivation: -4%; Nrf2 block: 2.1µM*; A549 viability: inconclusive; BRCA1 expr up: inconclusive; Nrf2 activator: 3%[9.22 µM]

What do the screens show for `COc1cccc(-c2cnc(C(O)c3ccc(C)cc3)[nH]2)c1` (stereo unspecified)?
IL2 activator: 0; BRCA1 expr up: 18%; Nrf2 activator: -1%[9.22 µM]

What do the screens show for `COc1cccc(C2c3c(ncn(-c4ccc(C#N)cc4)c3=N)Oc3ccc4ccccc4c32)c1` (stereo unspecified)?
Nrf2 block: -23%; A549 viability: -10%

What do the screens show for `N#C/C(=N\Nc1ccccc1)C(=N)N1CCCCCC1`?
IL2 activator: 0; p53 reactivation: 8%; Nrf2 block: inconclusive; A549 viability: -13%; BRCA1 expr up: 2.5µM*; Nrf2 activator: 0%

What do the screens show for `C/C(=N\NC(=O)c1c(Br)cnn1C)c1ccc(NC(=O)c2ccc(F)cc2)cc1`?
IL2 activator: -3; p53 reactivation: 26%; Nrf2 block: inconclusive; A549 viability: inconclusive; BRCA1 expr up: 7.9µM*; Nrf2 activator: -1%

Results for CC(C)Cc1ccc(/C=C/C(=O)N2CCCCC2)cc1 ?
IL2 activator: 0; p53 reactivation: 14%; Nrf2 block: inconclusive; A549 viability: 6%; BRCA1 expr up: 13µM*; Nrf2 activator: 4%

How did CCOc1ccc(NC(=O)N(Cc2cn(CC)c3ccccc23)C2CCCCCC2)cc1 do in these assays?
Nrf2 block: inconclusive; A549 viability: inconclusive; BRCA1 expr up: -44%; Nrf2 activator: -1%

What do the screens show for `COc1ccc(C2c3c(nc(CCCc4ccccc4)[nH]c3=O)Oc3ccc4ccccc4c32)cc1OC` (stereo unspecified)?
Nrf2 block: -1%; A549 viability: -13%

Results for CCc1ccc2nc(N3CCN(C(=O)C(C)(C)C)CC3)sc2c1 ?
IL2 activator: 1; p53 reactivation: 3%; Nrf2 block: 1%; A549 viability: 1%; BRCA1 expr up: 13µM*; Nrf2 activator: 0%

How did O=C(OCn1ncc(Cl)c(Cl)c1=O)c1ccc(F)cc1 do in these assays?
p53 reactivation: -10%

How did CC(NC(=O)C1CCCC1)c1ccc(Br)cc1 (stereo unspecified) do in these assays?
IL2 activator: -1; p53 reactivation: 2%; Nrf2 block: 26µM*; A549 viability: 17%; BRCA1 expr up: 7%; Nrf2 activator: 3%

How did O=C(Nc1ccc2nc(-c3ccc(Br)o3)[nH]c2c1)c1cccs1 do in these assays?
IL2 activator: 2; p53 reactivation: 28%; Nrf2 block: 18µM*; A549 viability: inconclusive; BRCA1 expr up: 10µM*; Nrf2 activator: 7%

What do the screens show for `CCc1nn2c(=O)cc(NC3CNC3)nc2s1`?
Nrf2 block: 8%; A549 viability: -1%

How did COC(=O)C1=C(C)N(C(C)C)C(=O)C1(NC(=O)c1ccc(C(C)(C)C)cc1)C(F)(F)F (stereo unspecified) do in these assays?
Nrf2 block: 4%; A549 viability: -1%; Nrf2 activator: 0%
